Test results taken from PubChem BioAssay (EPA / NIEHS).
Records with an inconclusive call do not appear. Calls of active or inactive are those of the source. How the source made its calls: active means hit-call score of the fitted dose curve at least 0.9, where 1 is the maximum; inconclusive means response in the unintended direction; inactive means score below 0.9.

Experiments:
[1] = TOX21_p53_BLA_p2_viability: Viability Assessment in the Tox21 HCT-116 p53 Agonism Beta-lactamase Assay, Phase 2 (AID 2283591);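 further: compound exposure lasted 16 h at 37 °C; actives lower the ATP signal meaning cytotoxicity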
Outline: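 HCT-116 p53-bla cells (4000/well) rested 5 h at 37C, then received compounds in DMSO (217-fold dilution) for 16 h at 37C, 5% CO2. After the CCF4 read, CellTiter-Glo was added; ATP luminescence was read after 30 min at room temperature.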

[2] = molecular target: Cellular tumor antigen p53 (Homo sapiens) (UniProt P04637); assay: TOX21_p53_BLA_p2_ratio: Tox21 HCT-116 p53 Agonism Beta-lactamase Assay, Ratio, Phase 2 (AID 2283592)
Chain of Cellular tumor antigen p53 (Homo sapiens) (P04637 whole entry, looked up): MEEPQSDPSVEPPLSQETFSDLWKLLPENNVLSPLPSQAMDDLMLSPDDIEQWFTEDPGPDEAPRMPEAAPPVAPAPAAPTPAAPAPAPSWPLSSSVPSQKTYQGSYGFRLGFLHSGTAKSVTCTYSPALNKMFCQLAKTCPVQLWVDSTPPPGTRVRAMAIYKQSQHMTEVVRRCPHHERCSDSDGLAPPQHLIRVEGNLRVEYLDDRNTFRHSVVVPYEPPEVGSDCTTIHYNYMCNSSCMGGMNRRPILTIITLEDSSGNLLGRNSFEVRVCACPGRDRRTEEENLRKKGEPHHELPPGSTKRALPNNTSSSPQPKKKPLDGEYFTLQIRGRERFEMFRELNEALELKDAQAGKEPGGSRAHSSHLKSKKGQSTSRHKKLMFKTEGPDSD
Outline: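 HCT-116 cells with p53-responsive beta-lactamase reporter, 4000 cells/well, preincubated 5 h, then compound in DMSO (217-fold dilution) for 16 h at 37C. CCF4-AM substrate 2 h at room temperature; 460/530 nm emission ratio fitted upward versus DMSO.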

[3] = TOX21_p53_BLA_p3_viability: Viability Assessment in the Tox21 HCT-116 p53 Agonism Beta-lactamase Assay, Phase 3 (AID 2283593);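 further: cells exposed to compound for 16 h before reading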
Outline: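 HCT-116 cells (4000/well) rested 5 h at 37C, then got DMSO compounds by pin tool (217-fold dilution) for 16 h at 37C, 5% CO2. After the bla read, CellTiter-Glo was added and luminescence read at 30 min, room temperature.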

[4] = molecular target: Cellular tumor antigen p53 (Homo sapiens) (UniProt P04637); assay: TOX21_p53_BLA_p3_ratio: Tox21 HCT-116 p53 Agonism Beta-lactamase Assay, Ratio, Phase 3 (AID 2283596)
Outline: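 HCT116 p53-bla cells (4000/well) given compound in DMSO (217-fold dilution) after 5 h, incubated 16 h at 37C. CCF4-AM substrate 2 h at room temperature; 460/530 nm emission ratio, gain fitted against DMSO.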

[5] = TOX21_p53_BLA_p4_viability: Viability Assessment in the Tox21 HCT-116 p53 Agonism Beta-lactamase Assay, Phase 4 (AID 2283597);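 further: hits lower the luminescence signal meaning cytotoxicity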
Outline: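 HCT-116 p53-bla cells, 4000/well, dosed after 5 h attachment and incubated 16 h at 37 °C, 5% CO2. Viability from CellTiter-Glo ATP luminescence after 30 min at room temperature, taken after the beta-lactamase read; loss of signal indicates cytotoxicity.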

[6] = molecular target: Cellular tumor antigen p53 (Homo sapiens) (UniProt P04637); assay: TOX21_p53_BLA_p5_ratio: Tox21 HCT-116 p53 Agonism Beta-lactamase Assay, Ratio, Phase 5 (AID 2283599)
Outline: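 HCT-116 cells carrying a p53-inducible beta-lactamase reporter were seeded at 4000 cells/well and dosed after 5 h with compound in DMSO (217-fold dilution). After 16 h at 37C, CCF4-AM substrate was added for 2 h, and the 460/530 nm emission ratio was scored as gain-of-signal versus DMSO.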

[7] = TOX21_p53_BLA_p5_viability: Viability Assessment in the Tox21 HCT-116 p53 Agonism Beta-lactamase Assay, Phase 5 (AID 2283600)
Outline: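 HCT-116 p53 beta-lactamase reporter cells, 4000/well, were exposed to compound (pin transfer, 217-fold dilution) for 16 hours at 37C. Cellular ATP was read by CellTiter-Glo luminescence after 30 min at room temperature.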

[8] = molecular target: Cellular tumor antigen p53 (Homo sapiens) (UniProt P04637); assay: TOX21_p53_BLA_p4_ratio: Tox21 HCT-116 p53 Agonism Beta-lactamase Assay, Ratio, Phase 4 (AID 2283601)
Outline: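 HCT116 cells carrying an inducible beta-lactamase reporter were plated at 4000 cells/well, rested 5 h, then exposed to compounds in DMSO (217-fold dilution) for 16 h at 37C. CCF4-AM substrate was loaded 2 h at room temperature; 460/530 nm emission ratio scored gain-of-signal versus DMSO.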

Row | Structure (SMILES) | outcome [1] | outcome [2] | outcome [3] | outcome [4] | outcome [5] | outcome [6] | outcome [7] | outcome [8] | AC50 [1] | AC50 [3] | AC50 [5] | AC50 [7] | AC50 [2] | AC50 [4] | AC50 [6] | AC50 [8]
1 | CCOC(=O)Oc1c(OC)cc(C(=O)O[C@@H]2C[C@@H]3CN4CCc5c([nH]c6cc(OC)ccc56)[C@H]4C[C@@H]3[C@H](C(=O)OC)[C@H]2OC)cc1OC | inactive | inactive | inactive | inactive | inactive | inactive | inactive | inactive |  |  |  |  |  |  |  | 
2 | CCCCCCCCOc1ccccc1C(=O)Nc1ccc(C(=O)OCC[N+](C)(CC)CC)cc1 |  | inactive |  | inactive |  | inactive |  | inactive | 28.9 µM (active) | 30.5 µM (active) | 19 µM (active) | 32.8 µM (active) |  |  |  | 
3 | Oc1ccc(Sc2ccc(O)cc2)cc1 | inactive |  | inactive |  | inactive |  | inactive | inactive |  |  |  |  | 69.4 µM (active) | 69.8 µM (active) | 70.4 µM (active) | 
4 | CC1CCCO1 (stereo unspecified) | inactive | inactive | inactive | inactive | inactive |  | inactive | inactive |  |  |  |  |  |  | 85.2 µM (active) | 
5 | CCN(CC)CCOc1ccc(-c2nc3cc(Cl)ccc3s2)cc1 |  | inactive | inactive | inactive |  | inactive | inactive | inactive | 44.8 µM (active) |  | 36.3 µM (active) |  |  |  |  | 
6 | C=CC(=O)Nc1cc2c(Nc3ccc(F)c(Cl)c3)ncnc2cc1OCCCN1CCOCC1 | inactive | inactive |  |  | inactive | inactive | inactive |  |  | 38.7 µM (active) |  |  |  | 25.4 µM (active) |  | 7.82 µM (active)
7 | CCCCC(=O)OCC(=O)[C@]1(O)Cc2c(O)c3c(c(O)c2[C@@H](O[C@H]2C[C@H](NC(=O)C(F)(F)F)[C@H](O)[C@H](C)O2)C1)C(=O)c1c(OC)cccc1C3=O | inactive |  | inactive |  | inactive |  | inactive |  |  |  |  |  | 7.68 µM (active) | 8.58 µM (active) | 7.73 µM (active) | 5.24 µM (active)
8 | CCCCOc1ccc(C(=O)CCN2CCCCC2)cc1 | inactive | inactive | inactive | inactive |  | inactive | inactive | inactive |  |  | 6.37 µM (active) |  |  |  |  | 
9 | Cc1cc(O)c(C(C)(C)C)cc1Sc1cc(C(C)(C)C)c(O)cc1C |  |  |  |  |  |  |  |  | 13.2 µM (active) | 20 µM (active) | 14.3 µM (active) | 18.1 µM (active) | 37.9 µM (active) | 33.4 µM (active) | 40.9 µM (active) | 31.5 µM (active)
10 | CC1=C(/C=C/C(C)=C/C=C/C(C)=C/C=C/C=C(C)/C=C/C=C(C)/C=C/C2=C(C)C[C@@H](O)CC2(C)C)C(C)(C)C[C@H](O)C1 |  |  | inactive |  |  |  |  |  | 40.1 µM (active) |  | 36.6 µM (active) | 43.2 µM (active) | 38.8 µM (active) | 33.8 µM (active) | 38.8 µM (active) | 36.4 µM (active)
11 | CN(C)CCN(C)CCN(C)C | inactive | inactive | inactive | inactive | inactive | inactive | inactive | inactive |  |  |  |  |  |  |  | 
12 | Cn1cnc2c(F)c(Nc3ccc(Br)cc3Cl)c(C(=O)NOCCO)cc21 | inactive | inactive | inactive | inactive | inactive | inactive | inactive | inactive |  |  |  |  |  |  |  | 
13 | CCOC(CN1CCN(CC(C)C(=O)c2ccccc2)CC1)c1ccccc1 (stereo unspecified) | inactive | inactive | inactive | inactive | inactive | inactive | inactive | inactive |  |  |  |  |  |  |  | 
14 | O[C@@H](c1cc(C(F)(F)F)nc2c(C(F)(F)F)cccc12)[C@H]1CCCCN1 |  |  |  |  |  |  |  |  | 32.7 µM (active) | 34 µM (active) | 24.6 µM (active) | 22 µM (active) | 28.9 µM (active) | 43.6 µM (active) | 42.9 µM (active) | 39.6 µM (active)
15 | CN1CC(=O)N/C1=N/C(=O)Nc1cccc(Cl)c1 | inactive | inactive | inactive | inactive | inactive | inactive | inactive | inactive |  |  |  |  |  |  |  | 
16 | CCCCCCCC/C=C\CCCCCCCC(=O)N(CCO)CCO | inactive | inactive | inactive | inactive | inactive | inactive | inactive | inactive |  |  |  |  |  |  |  | 
17 | Nc1c(N=Nc2ccc(-c3ccc(N=Nc4cc(S(=O)(=O)O)c5ccccc5c4N)cc3)cc2)cc(S(=O)(=O)O)c2ccccc12 | inactive | inactive | inactive | inactive | inactive | inactive | inactive | inactive |  |  |  |  |  |  |  | 
